We go through eight compounds from PubChem BioAssay (Tox21).

The nature of experiment [1]: Nuclear factor erythroid 2-related factor 2/antioxidant responsive element (Nrf2/ARE) small molecule agonists: qHTS cell viability counter screen in human keratinocytes (AID 1919968; active means well fitted curve in the direction sought with a large enough effect in the repeat runs; an effect the other way counts as inactive or inconclusive; further: nearly all actives have a fitted effect of over 55% in size; further: potency means the concentration at half of the fitted maximal effect). The method in brief:
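Measured as CellTiter-Fluor fluorescence, this readout tracks cytotoxicity in the same wells as the ARE-luciferase screen. HaCaT reporter cells (1,500/well) received compounds after a 5 h pre-incubation and were exposed for 23 h.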
On the technique in general: qHTS replaces the single test concentration by a dilution series.

The nature of experiment [2]: Nuclear factor erythroid 2-related factor 2/antioxidant responsive element (Nrf2/ARE) small molecule agonists: luciferase reporter gene qHTS assay in human keratinocytes (AID 1919969). Further: nearly all actives have a fitted effect of over 35% in size. Further: potency means the concentration at half of the fitted maximal effect. In general terms: A reporter such as luciferase makes a cellular process visible.
The target in experiment [3] is Gonadotropin-releasing hormone receptor (Homo sapiens) (UniProt P30968). The experiment can be described thus: Human gonadotropin-releasing hormone receptor (GnRHR) small molecule agonists, calcium flux assay in GnRHR-HEK293 cells (AID 1920063). Further: nearly all actives have a fitted effect of over 35% in size. The method in brief: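 Fluorescence kinetics (480 nm excitation, 540 nm emission; 3 min, 1 s steps) report calcium mobilisation in human GnRHR-HEK293 cells in agonist mode. Dye incubation: 1 h, 37 C.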
A general note: Calcium flux is commonly read through the fluorescence of an indicator in the cells.

Experiment [4] concerns the target KiSS-1 receptor (Homo sapiens) (UniProt Q969F8). The experiment can be described thus: Human kisspeptin (KISS1R) small molecule agonists, calcium flux assay in KISS1R-HEK293 cells (AID 1920064; active means well fitted curve in the direction sought with a large enough effect in the repeat runs; an effect the other way counts as inactive or inconclusive). In a few lines:
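Measures KISS1R agonism through calcium-sensitive dye fluorescence in stably transfected HEK293 cells, read for 3 min after pin-tool compound delivery; 15-point titrations in triplicate.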

Experiment [5] is described as follows: G protein-coupled receptor (GPCR) small molecule agonists, calcium flux assay: HEK293 wild type cell line counter screen (AID 1920065). In a few lines:
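Readout: fluorescence at 480 nm excitation/540 nm emission, sampled at 1 s intervals for 3 min. Cells had been cultured 18 h, then dye-loaded 1 h at 37 C before compound or ATP addition.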

Experiment [6] can be described thus: p53 small molecule agonists, cell-based qHTS assay with human liver microsomes (AID 1963577).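 Further: p53 response element beta-lactamase reporter cells with liver microsomes plus NADPH.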 The method in brief: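 16 h, 37 C exposure of p53RE-bla cells to compounds with human liver microsomes and NADPH (0.5 mg/mL final each); detection via LiveBLAzer mixture, 2 h dark at room temperature.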
The nature of experiment [7]: p53 small molecule agonists, cell-based qHTS assay with human liver microsomes: qHTS cell viability counter screen (AID 1963579). Further: nearly all actives have a fitted effect of over 45% in size. The method in brief:
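In this multiplexed counter screen, the reporter plates were subsequently treated with CellTiter-Glo so that cell viability, reflected by luminescence, could be recorded for p53RE-bla cells dosed 16 h with compounds under microsomal activation (HLM and NADPH).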

A short description of experiment [8]: p53 small molecule agonists, cell-based qHTS assay with rat liver microsomes: qHTS cell viability counter screen (AID 1963580). Further: nearly all actives have a fitted effect of over 45% in size. In a few lines:
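p53RE-bla HCT-116 cells (4,000/well) rested 5 h at 37 C, then given Tox21 compounds in DMSO with rat liver microsomes (0.5 mg/mL final) plus NADPH (0.5 mg/mL final) for 16 h at 37 C. Viability read by CellTiter-Glo luminescence after 30 min at room temperature.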

Experiment [9] concerns the target Beta-2 adrenergic receptor (Homo sapiens) (UniProt P07550). The experiment can be described thus: Adrenergic beta2 receptor (ADRB2) small molecule antagonists, cell-based qHTS assay (AID 1963592). Further: nearly all actives have a fitted effect of over 50% in size. Further: potency means the concentration at half of the fitted maximal effect. The method in brief:
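Cells (CHO, stable ADRB2 overexpression) incubated 18-20hr at 37C; compounds added from DMSO; agonist mix (1nM isoproterenol, 100uM IBMX, 25uM Ro-20-1724) added; 0.5hr RT; d2-cAMP and anti-cAMP-cryptate added; 1hr RT; 665/615 nm read.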

Experiment [10] has as its target D(2) dopamine receptor (Homo sapiens) (UniProt P14416). The experiment in a line: Dopamine D2 receptor (DRD2) small molecule agonists, cell-based qHTS assay (AID 1963594). Further: nearly all actives have a fitted effect of over 35% in size. In a few lines:
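HEK293 cells stably expressing DRD2 were cultured 24 h at 37 C, then given Ro20-1724 (0.1 mM final) and compounds for 10 min at room temperature. NKH477 (200nM) was then added for 30 min. cAMP was read by HTRF.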

Experiment [11] shares this target. The experiment can be described thus: Dopamine D2 receptor (DRD2) small molecule antagonists, cell-based qHTS assay (AID 1963595; active means well fitted inhibition curve with a large enough effect in the signal ratio in the repeat runs, with a control signal flat; the % refers to the signal ratio). The method in brief: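 Stable D2 receptor HEK293 line, 24 h after seeding. Compound preincubated 10 min, then quinpirole (12 nM) with forskolin analogue NKH477 (200 nM), 30 min, room temperature. Detection by time-resolved FRET of cAMP.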

Experiment [12] can be described thus: p53 small molecule agonists, cell-based qHTS assay (AID 1963582; active means well fitted activation curve with a large enough effect in the signal ratio in the repeat runs, not every such curve was filed as active; the % refers to the signal ratio). In a few lines:
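Compounds are pin-transferred in DMSO onto p53RE-bla cells and incubated 16 h at 37 C. The B/G FRET beta-lactamase substrate is then applied for 2 h at RT and fluorescence recorded.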

For experiment [13], the target named is 5-hydroxytryptamine receptor 2A (Homo sapiens) (UniProt P28223). The experiment can be described thus: 5-hydroxytryptamine receptor 2A (HTR2A) small molecule antagonists, cell-based qHTS assay (AID 1963586). Further: nearly all actives have a fitted effect of over 45% in size. Further: potency means the concentration at half of the fitted maximal effect. The method in brief: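 Antagonist-mode intracellular calcium assay: DOI (4 nM) added after 5 min compound pre-incubation at room temperature to dye-loaded HTR2A-CHO cells. Fluorescence followed for 3 min, sampled every second.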

Experiment [14] shares this target. The experiment in a line: 5-hydroxytryptamine receptor 2A (HTR2A) small molecule agonists, cell-based qHTS assay (AID 1963587). Further: nearly all actives have a fitted effect of over 30% in size. In a few lines: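 HTR2A-CHO cells, plated 18 h at 37 C/5% CO2, dye-loaded 1 h at 37 C; compounds in DMSO added by pin tool (agonist mode). Intracellular calcium flux read as kinetic fluorescence on FDSS over 2 min at 1 s intervals.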

Experiment [15] deals with Muscarinic acetylcholine receptor M1 (Homo sapiens) (UniProt P11229). The experiment in a line: Cholinergic receptor muscarinic 1 (CHRM1) small molecule antagonists, cell-based qHTS assay (AID 1963588). Further: nearly all actives have a fitted effect of over 40% in size. Further: potency means the concentration at half of the fitted maximal effect. In a few lines:
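CHRM1-CHO calcium-flux assay, antagonist mode. Cells were seeded 18 h, dye-loaded 1 h at 37 C and given compound for 5 min at RT, then acetylcholine was added at 50nM. FDSS fluorescence was read 3 min; 15 concentrations, three runs.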

The target is the same in experiment [16]. The experiment in a line: Cholinergic receptor muscarinic 1 (CHRM1) small molecule agonists, cell-based qHTS assay (AID 1963589). Further: nearly all actives have a fitted effect of over 35% in size. In a few lines:
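Each compound was tested at 15 concentrations across three independent runs on dye-loaded CHO cells stably expressing human CHRM1, reading intracellular calcium fluorescence kinetically at 1 sec intervals.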

A short description of experiment [17]: cAMP Responsive Elements (CRE) small molecule agonists, cell-based qHTS assay (AID 1963590). In a few lines:
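Cell line: CRE-bla HEK 293T; medium DMEM/10% dialyzed FBS/0.1 mM NEAA/1 mM pyruvate/25 mM HEPES; 3 h compound exposure; beta-lactamase FRET readout after 2 h substrate loading at RT.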

Experiment [18] can be described thus: p53 small molecule agonists, cell-based qHTS assay: qHTS cell viability counter screen (AID 1963581). Further: nearly all actives have a fitted effect of over 45% in size. The method in brief:
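In the same plates used for the p53 bla reporter, HCT-116 cells given compounds for 16 h at 37 C received CellTiter-Glo; luminescence was recorded 30 min later at room temperature.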

Experiment [19] in a line: cAMP Responsive Elements (CRE) small molecule antagonists, cell-based qHTS assay (AID 1963591; active means well fitted inhibition curve with a large enough effect in the signal ratio in the repeat runs, not every such curve was filed as active; the % refers to the signal ratio). In a few lines: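 Inhibition of NKH477-driven (0.25 uM final) CRE-beta-lactamase signal in HEK293T cells, 3 h compound exposure at 37 °C, detected by FRET substrate fluorescence.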

Structures are written as SMILES. Inconclusive results are not listed. Active and inactive are the calls of the source. Unless noted, the call rests on the fitted dose curve.

Chain of Beta-2 adrenergic receptor (Homo sapiens) (P07550 whole entry, looked up): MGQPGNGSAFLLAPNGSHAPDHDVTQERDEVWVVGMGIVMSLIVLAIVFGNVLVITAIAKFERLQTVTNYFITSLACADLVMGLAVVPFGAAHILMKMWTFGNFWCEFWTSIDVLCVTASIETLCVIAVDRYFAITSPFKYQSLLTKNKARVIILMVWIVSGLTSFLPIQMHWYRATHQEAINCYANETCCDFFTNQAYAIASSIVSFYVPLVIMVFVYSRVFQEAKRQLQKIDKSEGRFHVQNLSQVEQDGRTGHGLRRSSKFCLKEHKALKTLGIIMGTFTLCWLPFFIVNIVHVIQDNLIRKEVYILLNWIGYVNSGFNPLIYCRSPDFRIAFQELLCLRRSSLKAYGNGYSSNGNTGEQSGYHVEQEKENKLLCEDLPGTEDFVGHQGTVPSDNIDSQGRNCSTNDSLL
Chain of Gonadotropin-releasing hormone receptor (Homo sapiens) (P30968 whole entry, looked up): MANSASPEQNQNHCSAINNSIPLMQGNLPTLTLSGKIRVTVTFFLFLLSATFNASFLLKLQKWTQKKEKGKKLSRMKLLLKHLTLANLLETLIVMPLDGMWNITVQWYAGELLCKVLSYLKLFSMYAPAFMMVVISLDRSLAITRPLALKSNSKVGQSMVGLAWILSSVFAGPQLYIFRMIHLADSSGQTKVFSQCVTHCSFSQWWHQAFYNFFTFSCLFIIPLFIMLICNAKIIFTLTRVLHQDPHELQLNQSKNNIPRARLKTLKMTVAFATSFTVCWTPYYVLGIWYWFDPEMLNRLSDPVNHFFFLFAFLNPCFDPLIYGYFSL
Chain of D(2) dopamine receptor (Homo sapiens) (P14416 whole entry, looked up): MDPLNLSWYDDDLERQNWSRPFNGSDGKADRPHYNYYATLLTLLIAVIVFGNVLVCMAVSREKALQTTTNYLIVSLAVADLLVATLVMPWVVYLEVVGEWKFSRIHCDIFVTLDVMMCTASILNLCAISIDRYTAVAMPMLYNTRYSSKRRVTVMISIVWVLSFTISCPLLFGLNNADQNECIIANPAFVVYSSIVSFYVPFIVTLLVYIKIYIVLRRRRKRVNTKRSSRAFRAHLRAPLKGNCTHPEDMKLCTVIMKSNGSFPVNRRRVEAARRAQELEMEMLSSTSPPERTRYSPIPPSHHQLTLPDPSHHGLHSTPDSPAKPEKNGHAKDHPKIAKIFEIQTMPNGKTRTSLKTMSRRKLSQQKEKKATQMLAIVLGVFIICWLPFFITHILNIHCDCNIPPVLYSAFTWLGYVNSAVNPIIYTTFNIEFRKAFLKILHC
Chain of KiSS-1 receptor (Homo sapiens) (Q969F8 whole entry, looked up): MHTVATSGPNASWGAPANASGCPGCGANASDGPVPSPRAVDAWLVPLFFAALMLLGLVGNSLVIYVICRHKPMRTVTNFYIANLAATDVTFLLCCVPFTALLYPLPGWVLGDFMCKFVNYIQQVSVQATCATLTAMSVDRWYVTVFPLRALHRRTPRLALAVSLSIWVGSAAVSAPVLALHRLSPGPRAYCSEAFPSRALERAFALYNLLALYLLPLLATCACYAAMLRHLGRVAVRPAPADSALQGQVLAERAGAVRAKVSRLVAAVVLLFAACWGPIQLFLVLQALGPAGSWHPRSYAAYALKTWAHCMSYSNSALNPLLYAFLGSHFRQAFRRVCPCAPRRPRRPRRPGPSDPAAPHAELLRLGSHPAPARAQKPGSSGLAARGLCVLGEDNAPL
Chain of 5-hydroxytryptamine receptor 2A (Homo sapiens) (P28223 whole entry, looked up): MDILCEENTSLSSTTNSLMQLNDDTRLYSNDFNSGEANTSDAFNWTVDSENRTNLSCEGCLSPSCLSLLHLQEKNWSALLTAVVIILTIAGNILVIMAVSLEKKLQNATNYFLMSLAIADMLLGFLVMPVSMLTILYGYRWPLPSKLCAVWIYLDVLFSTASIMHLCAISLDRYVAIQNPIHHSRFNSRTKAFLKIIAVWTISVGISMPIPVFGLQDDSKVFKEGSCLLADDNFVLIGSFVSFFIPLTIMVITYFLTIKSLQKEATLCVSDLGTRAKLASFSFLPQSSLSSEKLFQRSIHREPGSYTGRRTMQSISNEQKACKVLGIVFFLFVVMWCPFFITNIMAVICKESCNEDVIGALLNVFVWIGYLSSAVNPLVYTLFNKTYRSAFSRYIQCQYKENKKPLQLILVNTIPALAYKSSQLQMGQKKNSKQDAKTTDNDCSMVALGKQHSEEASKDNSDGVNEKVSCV
Chain of Muscarinic acetylcholine receptor M1 (Homo sapiens) (P11229 whole entry, looked up): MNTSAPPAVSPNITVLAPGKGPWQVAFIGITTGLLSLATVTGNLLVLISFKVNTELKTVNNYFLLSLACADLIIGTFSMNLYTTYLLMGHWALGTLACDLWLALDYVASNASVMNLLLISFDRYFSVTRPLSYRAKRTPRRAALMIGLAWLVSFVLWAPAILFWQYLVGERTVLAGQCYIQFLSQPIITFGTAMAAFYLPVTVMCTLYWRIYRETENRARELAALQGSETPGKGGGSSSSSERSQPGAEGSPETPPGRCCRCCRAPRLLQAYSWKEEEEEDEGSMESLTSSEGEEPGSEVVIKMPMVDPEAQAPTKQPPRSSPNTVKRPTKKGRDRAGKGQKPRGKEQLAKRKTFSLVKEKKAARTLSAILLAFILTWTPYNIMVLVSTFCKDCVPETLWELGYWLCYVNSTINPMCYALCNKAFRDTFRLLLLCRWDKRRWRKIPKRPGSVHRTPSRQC

For `CC1=C(/C=C/C(C)=C\C=C\C(C)=C\C(=O)O)C(C)(C)CCC1`, the Potency entry in [1], in [3], in experiment [6], in experiment [7], in [8] and in experiment [9] was “inactive” each time. In addition, the Potency entry in experiment [10] and in experiment [11] was “inactive” each time. Further, in experiment [2], the Potency was 54.5 µM (active). The outcome in experiment [4] and in [5] was inactive.
`CCNc1nc(NC(C)(C)C)nc(OC)n1`: the Potency entry in [1], in experiment [2], in experiment [3], in [6], in experiment [7] and in [8] was “inactive” throughout. Moreover, the Potency result in experiment [12], in experiment [13], in experiment [14], in [15], in experiment [16] and in [17] was “inactive” in each case. The Potency result in [9], in [10] and in [11] was “inactive” each time. Besides, the result in experiment [4] and in experiment [5] was inactive.
Regarding `CCOc1ccccc1O[C@H](c1ccccc1)[C@H]1CNCCO1`, the Potency result in experiment [1], in experiment [2], in [3], in [6], in experiment [7] and in experiment [8] was “inactive” in each case. Besides, the Potency entry in [18], in experiment [16], in experiment [17], in experiment [19] and in [11] was “inactive” each time. Also, the result in experiment [4] and in [5] was inactive.
Turning to `CCN(CCCCOC(=O)c1ccc(OC)c(OC)c1)C(C)Cc1ccc(OC)cc1` (centres undefined), the Potency result in experiment [1], in experiment [2], in experiment [3], in experiment [6], in [7] and in [8] was “inactive” throughout. Further, the Potency entry in experiment [18], in experiment [16], in experiment [17], in experiment [10] and in experiment [11] was “inactive” each time. Moreover, the outcome in experiment [4] and in [5] was inactive. Moreover, the Potency is 0.163 µM (active) in experiment [15] and 13.3 µM (active) in [9].
Take `N=C1C=CC(=C(c2ccc(N)cc2)c2ccc(N)cc2)C=C1`: the Potency in experiment [1] was 27.3 µM (active); in [2], 61.1 µM (active); in experiment [13], 8.4 µM (active). Also, the Potency result in experiment [3], in experiment [6], in [7], in [18], in experiment [14] and in experiment [15] was “inactive” throughout. For the same compound, the Potency result in experiment [16] was “inactive”. For the same compound, the result in experiment [4] and in experiment [5] was inactive.
In the case of `CC(=O)NCCCCCC(=O)O`, the Potency entry in experiment [1], in experiment [2], in experiment [3], in experiment [6], in experiment [7] and in experiment [12] was “inactive” throughout. In addition, the Potency entry in experiment [13], in experiment [14], in experiment [15], in [16], in experiment [17] and in [19] was “inactive” each time. For the same compound, the Potency result in experiment [9], in experiment [10] and in experiment [11] was “inactive” throughout. Moreover, the result in experiment [4] and in experiment [5] was inactive.
Consider `CC(=O)CC(=O)OC(C)(C)C`, for which the Potency entry in experiment [1], in [2], in [3], in experiment [6], in [7] and in experiment [8] was “inactive” in each case. Also, the Potency result in experiment [18], in experiment [13], in [15], in [17], in experiment [19] and in experiment [9] was “inactive” in each case. The Potency result in experiment [10] and in experiment [11] was “inactive” in each case. Also, the result in experiment [4] and in experiment [5] was inactive.
Consider `CCCCCCCCCOC(=O)c1ccccc1C(=O)OCCCCCCCCC`, for which the Potency entry in experiment [1], in experiment [2], in [3], in [6], in [7] and in experiment [8] was “inactive” in each case. The Potency result in experiment [18], in experiment [13], in [14], in experiment [15], in experiment [16] and in [17] was “inactive” each time. Moreover, the Potency result in experiment [19], in experiment [9], in experiment [10] and in experiment [11] was “inactive” throughout. Further, the outcome in experiment [4] and in experiment [5] was inactive.
